Each structure is given as a SMILES string. Screen size: about 1,100 compounds; about 880 (80%) were called active. The rule behind the calls is not given here. The set was probably picked from earlier hits. Some of the results follow. Potency and affinity values are given separately.

The target in this experiment is Induced myeloid leukemia cell differentiation protein Mcl-1 (Homo sapiens) (UniProt Q07820). As to the kind of experiment: Mcl-1/Noxa binding inhibitor potency, dose response, biochemical, TR-FRET (AID 1417).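 Note: 100% = protein plus peptide without compound and 0% = peptide alone.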 Conditions: Mcl-1/Noxa peptide interaction, cell-free TR-FRET (terbium/rhodamine), 2 h; at 54 µM (top of the series). For orientation: TR-FRET usually uses a lanthanide donor and a delayed reading to cut background.
Sequence of Induced myeloid leukemia cell differentiation protein Mcl-1 (Homo sapiens) (Q07820 whole entry, looked up): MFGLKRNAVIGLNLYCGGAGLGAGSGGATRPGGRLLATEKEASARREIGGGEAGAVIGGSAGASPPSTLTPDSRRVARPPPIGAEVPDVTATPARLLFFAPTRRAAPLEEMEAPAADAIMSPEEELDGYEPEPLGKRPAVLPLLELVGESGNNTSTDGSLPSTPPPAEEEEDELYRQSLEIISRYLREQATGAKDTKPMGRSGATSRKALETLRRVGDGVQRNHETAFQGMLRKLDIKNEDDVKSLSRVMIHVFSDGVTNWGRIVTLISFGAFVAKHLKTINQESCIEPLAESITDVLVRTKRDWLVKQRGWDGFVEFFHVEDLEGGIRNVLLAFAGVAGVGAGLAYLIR
Consider `CN(C)c1ccc(NC(=O)/C=C/c2c(Cl)cccc2Cl)cc1`, for which the percent of control (lower = inhibition) is 80.1% (inactive). `CCN1C(=O)/C(=C2/Sc3ccc(OC)cc3N2C)SC1=Nc1cccc(O)c1`: the percent of control (lower = inhibition) is 54.8% (inactive). As for `CN(C)c1ccc(NC(=O)Nc2cccc(Cl)c2)cc1`, the percent of control (lower = inhibition) is 49.6% (active). To `Cn1c(=O)c2c(nc(NCc3ccco3)n2CC(O)COc2ccccc2)n(C)c1=O` (stereo not drawn) belongs 81.3% (inactive); to `CC1CCCCC1NC(=O)c1ccc2c(c1)[nH]c(=O)n2C1CCCC1` (stereo not drawn), 86.3% (inactive). The figure for `COc1ccccc1C1NC=C([N+](=O)[O-])C=C1[N+](=O)[O-]` (stereo not drawn) is 111% (inactive). With `c1ccc(Nc2cccc(Nc3ccccc3)c2)cc1`, the percent of control (lower = inhibition) is 60.5% (inactive). The figure for `N=C1/C(=C\c2ccc(-c3ccc(C(=O)O)cc3)o2)C(=O)N=C2SC=C(c3ccccc3)N12` is -1.95% (active).

The values above are taken from PubChem BioAssay AID1417 (Emory University Molecular Libraries Screening Center, 2008).
